Results filed as inconclusive are left out. The source holds several records for some structures; these can differ, active in one and inactive in another. Calls of active or inactive are those of the source. Unless noted, the call rests on the fitted dose curve; in most records, active means well fitted curve in the direction sought with a large enough effect in the repeat runs; inconclusive means weak or mixed curves; inactive means no such curve, though single readings can be large; an effect the other way counts as inactive or inconclusive.

Assay [1] can be described thus: qHTS assay to identify aromatase inhibitors - cell viability counter screen (AID 743084).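 Further: cells stimulated with testosterone during compound exposure; nearly all actives have a fitted effect of over 55% in size.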 A general note: qHTS replaces the single test concentration by a dilution series.
Assay [2] addresses Aryl hydrocarbon receptor (Homo sapiens) (UniProt P35869). Put plainly: qHTS assay to identify small molecule that activate the aryl hydrocarbon receptor (AhR) signaling pathway (AID 743085). Further: nearly all actives have a fitted effect of over 15% in size. Further: potency means the concentration at half of the fitted maximal effect.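 On activation: HG2L7.5c1 human HepG2 liver cells with stably integrated DRE-driven firefly reporter; series mostly up to about 70 µM.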 The gist of the method:
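24 h compound exposure, 37C, HepG2-derived HG2L7.5c1 cells with DRE-responsive luciferase. Readouts: fluorescence viability, then luminescence at room temperature after 30 min.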

Assay [3] in a line: qHTS assay to identify small molecule that activate the aryl hydrocarbon receptor (AhR) signaling pathway - cell viability counter screen (AID 743086).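 Further: HepG2 liver cells carrying the AhR DRE luciferase reporter; series mostly up to about 70 µM; nearly all actives have a fitted effect of over 45% in size.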 The method in brief:
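HepG2-AhR-luc (HG2L7.5c1) cells, 4000/well, treated 24 h at 37 C with compound; viability measured as CellTiter-Fluor fluorescence after 30 min in the same wells as the luciferase read.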

The target in assay [4] is Peroxisome proliferator-activated receptor gamma (Homo sapiens) (UniProt P37231). Put plainly: qHTS assay to identify small molecule agonists of the peroxisome proliferator-activated receptor gamma (PPARg) signaling pathway (AID 743094; active means well fitted activation curve with a large enough effect in the signal ratio in the repeat runs, not every such curve was filed as active; the % refers to the signal ratio). The gist of the method: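 Compounds dissolved in DMSO were added to PPARg UAS-bla HEK293H cells for 17 h at 37C, and reporter expression was quantified by fluorescence intensity after 1 h with LiveBLAzer B/G FRET substrate.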
Peroxisome proliferator-activated receptor gamma (Homo sapiens), sequence (P37231 whole entry, looked up): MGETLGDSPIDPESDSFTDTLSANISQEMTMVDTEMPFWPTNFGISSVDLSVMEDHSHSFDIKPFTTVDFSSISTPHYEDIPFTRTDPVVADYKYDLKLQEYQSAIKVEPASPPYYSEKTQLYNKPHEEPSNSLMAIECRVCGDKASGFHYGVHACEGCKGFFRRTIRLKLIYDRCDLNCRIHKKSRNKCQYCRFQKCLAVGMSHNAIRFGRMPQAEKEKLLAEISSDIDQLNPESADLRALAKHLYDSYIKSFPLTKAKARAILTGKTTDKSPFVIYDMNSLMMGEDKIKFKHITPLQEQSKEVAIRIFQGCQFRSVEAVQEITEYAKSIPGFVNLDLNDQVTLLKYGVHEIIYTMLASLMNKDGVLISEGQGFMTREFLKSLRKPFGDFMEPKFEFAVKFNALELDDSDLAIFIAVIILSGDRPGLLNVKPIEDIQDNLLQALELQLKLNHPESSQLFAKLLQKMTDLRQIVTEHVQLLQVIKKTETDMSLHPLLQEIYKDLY

Assay [5] shares this target. Put plainly: qHTS assay to identify small molecule antagonists of the peroxisome proliferator-activated receptor gamma (PPARg) signaling pathway (AID 743191; calls by dose curve; further: nearly all actives have a fitted effect of over 30% in size; further: potency means the concentration at half of the fitted maximal effect). The gist of the method: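 GeneBLAzer PPARg UAS-bla HEK293H cells, 5 h post-plating, exposed to compounds 17 h at 37C. LiveBLAzer B/G FRET substrate added for 1 h at room temperature; beta-lactamase reporter read by fluorescence intensity.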

A short description of assay [6]: qHTS assay to identify small molecule antagonists of the peroxisome proliferator-activated receptor gamma (PPARg) signaling pathway - cell viability counter screen (AID 743194). Further: nearly all actives have a fitted effect of over 55% in size. The gist of the method:
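Cytotoxicity counter screen in PPARg-bla HEK293H cells, same wells as reporter assay. Compounds plus 50 nM rosiglitazone (final) for 17 h at 37 C, then viability read by CellTiter-Glo luminescence.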

Assay [7] is described as follows: qHTS assay for small molecule agonists of the antioxidant response element (ARE) signaling pathway - cell viability counter screen (AID 743203; calls by dose curve; further: nearly all actives have a fitted effect of over 55% in size; further: potency means the concentration at half of the fitted maximal effect). The gist of the method:
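Following 16 hrs of compound treatment at 37C, HepG2 cells with an ARE-controlled beta-lactamase gene were lysed with CellTiter-Glo. Luminescence was read after 30 min at room temperature.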

Assay [8] in a line: qHTS assay for small molecule activators of the heat shock response signaling pathway - cell viability counter screen (AID 743209). Further: nearly all actives have a fitted effect of over 50% in size. The gist of the method: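 Readout: CellTiter-Glo luminescence, 30 min at room temperature. System: HSE-bla HeLa cells, 1500/well, plated overnight. Treatment: compounds in DMSO, 5 h at 37 C.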
Assay [9] can be described thus: qHTS assay for small molecule activators of the heat shock response signaling pathway (AID 743210; active means well fitted activation curve with a large enough effect in the signal ratio in the repeat runs, with a control signal flat, not every such curve was filed as active; the % refers to the signal ratio;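 further: HeLa cells with beta-lactamase reporter driven by heat shock elements; series mostly up to about 63 µM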). The method in brief: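 Quantitative high-throughput format using an engineered HeLa line in which heat shock response elements drive beta-lactamase; after 5 h with compound, cells received a B/G FRET substrate and fluorescence was read.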
Assay [10] is described as follows: qHTS assay to identify small molecule agonists of the peroxisome proliferator-activated receptor delta (PPARd) signaling pathway - cell viability counter screen (AID 743211). Further: nearly all actives have a fitted effect of over 55% in size. Further: potency means the concentration at half of the fitted maximal effect. The gist of the method: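 Luminescent ATP viability assay (CellTiter-Glo, 30 min RT) in UAS-bla HEK293H cells carrying the PPAR delta reporter construct, 3000 cells/well, after a 17 h compound treatment at 37 C.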

The target of assay [11] is Peroxisome proliferator-activated receptor delta (Homo sapiens) (UniProt Q03181). Put plainly: qHTS assay to identify small molecule agonists of the peroxisome proliferator-activated receptor delta (PPARd) signaling pathway (AID 743212; calls by dose curve). The gist of the method: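 Quantitative high-throughput agonist screen in a HEK293H beta-lactamase reporter line under UAS control. Compounds in DMSO, at 37 C. Fluorescence read after 2 h with FRET substrate at room temperature.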
Peroxisome proliferator-activated receptor delta (Homo sapiens), sequence (Q03181 whole entry, looked up): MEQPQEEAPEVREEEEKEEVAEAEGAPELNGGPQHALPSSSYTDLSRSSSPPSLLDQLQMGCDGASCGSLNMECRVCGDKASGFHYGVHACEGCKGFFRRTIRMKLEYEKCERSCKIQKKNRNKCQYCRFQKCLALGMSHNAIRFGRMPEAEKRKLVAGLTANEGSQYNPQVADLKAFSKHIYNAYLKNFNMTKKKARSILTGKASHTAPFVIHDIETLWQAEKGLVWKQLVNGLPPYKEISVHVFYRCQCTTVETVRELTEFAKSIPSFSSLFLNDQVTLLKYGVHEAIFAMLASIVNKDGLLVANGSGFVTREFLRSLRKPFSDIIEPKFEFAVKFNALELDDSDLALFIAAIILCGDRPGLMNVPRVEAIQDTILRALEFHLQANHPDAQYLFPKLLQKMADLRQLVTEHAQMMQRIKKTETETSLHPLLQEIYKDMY

Assay [12] shares this target. Put plainly: qHTS assay to identify small molecule antagonists of the peroxisome proliferator-activated receptor delta (PPARd) signaling pathway (AID 743215; active means well fitted inhibition curve with a large enough effect in the signal ratio in the repeat runs, not every such curve was filed as active; the % refers to the signal ratio;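 further: cells stimulated with agonist L165041 at 300 nM final during compound exposure; series mostly up to about 62 µM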). The gist of the method:
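HEK293H UAS-bla, PPARd; agonist L165041 300 nM final with cpd in DMSO; 37 C 17 h; FRET substrate, RT 2 h; fluorescence intensity.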

Assay [13] in a line: qHTS assay to identify small molecule agonists of the farnesoid-X-receptor (FXR) signaling pathway - cell viability counter screen (AID 743218). Further: nearly all actives have a fitted effect of over 45% in size. Further: potency means the concentration at half of the fitted maximal effect. The method in brief: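 Parallel cytotoxicity test: compound-treated (16 h, 37 C) HEK 293T FXR-bla reporter cells were lysed with CellTiter-Glo and luminescence recorded.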
Assay [14] can be described thus: qHTS assay to identify small molecule antagonists of the farnesoid-X-receptor (FXR) signaling pathway - cell viability counter screen (AID 743221; active means well fitted cell-killing curve with a large enough effect in the repeat runs, not every such curve was filed as active; further: nearly all actives have a fitted effect of over 50% in size). The gist of the method: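 In GeneBLAzer FXR-UAS-bla HEK 293T cells stimulated with 50 uM chenodeoxycholic acid (final), compounds acted for 16 h at 37 C. Viability was assessed afterwards by CellTiter-Glo luminescence.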

The target in assay [15] is Vitamin D3 receptor (Homo sapiens) (UniProt P11473). Put plainly: qHTS assay to identify small molecule agonists of the vitamin D receptor (VDR) signaling pathway (AID 743222; calls by dose curve). The method in brief: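 In VDR-bla cells, compound-induced beta-lactamase expression is quantified by FRET substrate fluorescence. Treatment lasts 16 h at 37C; substrate develops 2 h at room temperature.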
Vitamin D3 receptor (Homo sapiens), sequence (P11473 whole entry, looked up): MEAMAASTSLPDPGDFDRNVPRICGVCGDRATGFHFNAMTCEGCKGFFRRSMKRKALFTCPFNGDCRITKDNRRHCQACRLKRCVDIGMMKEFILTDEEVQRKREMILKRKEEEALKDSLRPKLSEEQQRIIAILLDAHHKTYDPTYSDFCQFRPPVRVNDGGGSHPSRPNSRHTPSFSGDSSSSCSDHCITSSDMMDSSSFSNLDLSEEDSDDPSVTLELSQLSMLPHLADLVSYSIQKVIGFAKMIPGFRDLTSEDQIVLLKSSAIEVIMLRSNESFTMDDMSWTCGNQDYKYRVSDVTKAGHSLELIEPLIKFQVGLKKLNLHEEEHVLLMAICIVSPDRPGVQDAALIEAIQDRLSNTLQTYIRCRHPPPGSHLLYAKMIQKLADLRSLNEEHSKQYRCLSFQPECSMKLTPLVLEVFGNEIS

The target is the same in assay [16]. Put plainly: qHTS assay to identify small molecule antagonists of the vitamin D receptor (VDR) signaling pathway (AID 743223; active means well fitted inhibition curve with a large enough effect in the signal ratio in the repeat runs, not every such curve was filed as active; the % refers to the signal ratio). The gist of the method: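 Agonist 1alpha,25-dihydroxyvitamin D3 (3 nM in well) was added with each compound to VDR-bla cells preincubated 4 h. Cells stood 16 h at 37C, then FRET substrate 2 h at room temperature; fluorescence intensity recorded.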

A short description of assay [17]: qHTS assay to identify small molecule antagonists of the peroxisome proliferator-activated receptor delta (PPARd) signaling pathway - cell viability counter screen (AID 743213). Further: nearly all actives have a fitted effect of over 50% in size. The method in brief:
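Cytotoxicity counter screen: CellTiter-Glo luminescence read 30 min after addition, in the same wells as the reporter assay. There, PPARd UAS-bla HEK293H cells (3000/well) were treated 17 h at 37 C with compound and 300 nM L165041.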

Assay [18] deals with Bile acid receptor (Homo sapiens) (UniProt Q96RI1). Put plainly: qHTS assay to identify small molecule antagonists of the farnesoid-X-receptor (FXR) signaling pathway (AID 743217; active means well fitted inhibition curve with a large enough effect in the signal ratio in the repeat runs, not every such curve was filed as active; the % refers to the signal ratio). The method in brief: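 GeneBLAzer FXR-UAS-bla HEK 293T, CDCA-stimulated (50 uM final). Compound treatment 16 h, 37 °C. Detection: beta-lactamase cleavage of B/G FRET substrate, fluorescence.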
Bile acid receptor (Homo sapiens), sequence (Q96RI1 whole entry, looked up): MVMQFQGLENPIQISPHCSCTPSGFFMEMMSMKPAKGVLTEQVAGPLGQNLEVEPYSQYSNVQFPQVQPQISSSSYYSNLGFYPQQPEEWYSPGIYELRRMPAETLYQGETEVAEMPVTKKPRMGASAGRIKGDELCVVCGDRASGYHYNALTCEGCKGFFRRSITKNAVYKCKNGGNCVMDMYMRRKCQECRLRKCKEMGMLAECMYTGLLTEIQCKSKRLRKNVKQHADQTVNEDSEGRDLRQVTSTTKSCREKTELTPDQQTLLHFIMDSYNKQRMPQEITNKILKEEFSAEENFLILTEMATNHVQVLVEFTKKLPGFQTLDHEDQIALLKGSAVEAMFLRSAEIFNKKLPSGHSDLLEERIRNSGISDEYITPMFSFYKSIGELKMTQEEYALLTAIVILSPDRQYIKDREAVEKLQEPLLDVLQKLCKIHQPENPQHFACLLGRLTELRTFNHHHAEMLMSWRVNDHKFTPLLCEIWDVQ
Assay [19] can be described thus: qHTS assay for small molecule agonists of the antioxidant response element (ARE) signaling pathway (AID 743202; active means well fitted activation curve with a large enough effect in the signal ratio in the repeat runs, not every such curve was filed as active; the % refers to the signal ratio; further: potency means the concentration at half of the fitted maximal effect). The method in brief: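 Agonist mode reporter screen: HepG2 cells with ARE-controlled beta-lactamase are incubated with test compounds for 16 h at 37 C, and beta-lactamase activity is measured as fluorescence of cleaved B/G FRET substrate.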
For assay [20], the target named is Bile acid receptor (Homo sapiens) (UniProt Q96RI1). Put plainly: qHTS assay to identify small molecule agonists of the farnesoid-X-receptor (FXR) signaling pathway (AID 743220; active means well fitted activation curve with a large enough effect in the signal ratio in the repeat runs, not every such curve was filed as active; the % refers to the signal ratio). The gist of the method: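 Beta-lactamase reporter under UAS control in GeneBLAzer FXR HEK 293T cells (5000/well) measured with LiveBLAzer FRET substrate after 2 h at room temperature. Compound exposure lasted 16 h at 37C.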

Aryl hydrocarbon receptor (Homo sapiens), sequence (P35869 whole entry, looked up): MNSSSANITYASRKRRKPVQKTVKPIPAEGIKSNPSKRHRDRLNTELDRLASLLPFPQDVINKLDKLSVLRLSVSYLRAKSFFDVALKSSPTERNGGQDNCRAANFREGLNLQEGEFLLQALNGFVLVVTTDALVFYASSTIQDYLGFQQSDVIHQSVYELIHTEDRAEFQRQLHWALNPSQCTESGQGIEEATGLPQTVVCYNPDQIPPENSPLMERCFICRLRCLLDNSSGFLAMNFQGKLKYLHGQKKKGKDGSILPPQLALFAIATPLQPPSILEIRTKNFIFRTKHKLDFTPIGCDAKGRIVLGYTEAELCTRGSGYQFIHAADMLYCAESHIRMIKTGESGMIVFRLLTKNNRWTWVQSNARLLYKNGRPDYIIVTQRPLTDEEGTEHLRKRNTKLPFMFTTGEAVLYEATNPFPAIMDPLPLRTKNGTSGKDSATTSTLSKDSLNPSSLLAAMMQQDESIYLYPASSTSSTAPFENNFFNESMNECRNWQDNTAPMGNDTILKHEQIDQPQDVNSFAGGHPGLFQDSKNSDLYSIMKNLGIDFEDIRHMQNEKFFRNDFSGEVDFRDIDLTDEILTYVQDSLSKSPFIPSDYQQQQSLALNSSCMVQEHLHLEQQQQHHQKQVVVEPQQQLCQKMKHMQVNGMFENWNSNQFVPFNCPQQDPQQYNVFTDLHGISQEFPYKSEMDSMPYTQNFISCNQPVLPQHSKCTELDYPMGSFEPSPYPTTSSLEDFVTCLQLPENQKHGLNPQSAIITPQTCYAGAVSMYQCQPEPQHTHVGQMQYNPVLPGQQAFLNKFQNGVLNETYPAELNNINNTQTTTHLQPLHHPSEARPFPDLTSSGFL

Consider `CCC(N)(CO)CO`, for which the Potency result in assay [1], in [2], in assay [3], in assay [4], in assay [5] and in assay [6] was “inactive” each time. Further, the Potency entry in assay [7], in [8], in [9], in [10], in assay [11] and in assay [12] was “inactive” throughout. In addition, the Potency result in [13], in assay [14], in [15] and in assay [16] was “inactive” each time.
Regarding `CCCCCCC[N+](CC)(CC)CCCCc1ccc(Cl)cc1`, the Potency result in [1], in assay [2], in [3], in assay [4], in [5] and in assay [6] was “inactive” in each case. Moreover, the Potency entry in assay [7], in [8], in assay [17], in [13], in [14] and in [16] was “inactive” each time.
In the case of `NNc1nc(-c2ccccc2)cs1`, the Potency result in assay [1], in [3], in assay [4], in assay [6], in assay [7] and in assay [8] was “inactive” each time. Also, the Potency entry in [12] and in assay [16] was “inactive” each time. In addition, the results for the Potency in assay [2], in assay [5] and in assay [13] were 9.97 µM (active), 0.504 µM (active) and 2.52 µM (active), respectively.
Turning to `CCCCN(CCCC)C(=O)N(CCCC)CCCC`, the Potency result in assay [1], in [2], in [3], in assay [4], in assay [5] and in assay [6] was “inactive” each time. In addition, the Potency entry in assay [7], in [8], in [9], in [11], in [17] and in assay [12] was “inactive” in each case. In addition, the Potency entry in assay [18], in [13], in [14] and in assay [15] was “inactive” throughout.
Take `C/C=C(\C)C(=O)OCc1ccccc1`: the Potency entry in assay [1], in assay [2], in assay [3], in assay [4], in assay [6] and in assay [19] was “inactive” in each case. The Potency result in [7], in assay [13], in [14] and in assay [15] was “inactive” throughout.
Turning to `CC[C@H](c1ccc(O)cc1)[C@@H](CC)c1ccc(O)cc1`, the Potency result in assay [1], in [2], in [3], in assay [4], in assay [8] and in assay [11] was “inactive” in each case. Moreover, the Potency result in assay [17], in [12], in assay [20], in assay [14] and in assay [15] was “inactive” each time. For the same compound, the Potency in [5] was 29.8 µM (active); in [19], 4.22 µM (active); in assay [7] it was 54.5 µM (active) and inactive; in assay [10] it was 54.9 µM (active).
Turning to `O=C(c1ccc(F)cc1)C1CCN(CCn2c(=O)[nH]c3ccccc3c2=O)CC1`, the Potency entry in assay [1], in assay [2], in assay [3], in assay [4], in assay [6] and in [19] was “inactive” throughout. Moreover, the Potency result in assay [7], in [8], in assay [9], in assay [11], in assay [17] and in assay [12] was “inactive” in each case. Moreover, the Potency entry in assay [13] and in assay [14] was “inactive” throughout.
As for `O=[N+]([O-])c1ccccc1Nc1ccccc1`, the Potency result in [1], in assay [2], in assay [3], in [4], in assay [5] and in assay [6] was “inactive” in each case. For the same compound, the Potency result in [19], in assay [7], in [8], in assay [9], in assay [10] and in [17] was “inactive” each time. Moreover, the Potency result in assay [13], in assay [14] and in [15] was “inactive” in each case.
